Assay outcomes from PubChem.
Compounds with a hit are over-represented: about 3.1% of the library has one in this group of screens.
Tau ThT inhib: qHTS for Inhibitors of Tau Fibril Formation, Thioflavin T Binding. recombinant tau K18 P301L, heparin-induced fibrillization, ThT fluorescence. Potency, µM (doses to about 57.4 µM), most hits filed as inhibitors. hit rate 2.1% among 270,000. AID 1460, 2008; note: nearly all actives have a fitted effect of over 55% in size
Target sequence (P10636 561-689 P618L limits assumed): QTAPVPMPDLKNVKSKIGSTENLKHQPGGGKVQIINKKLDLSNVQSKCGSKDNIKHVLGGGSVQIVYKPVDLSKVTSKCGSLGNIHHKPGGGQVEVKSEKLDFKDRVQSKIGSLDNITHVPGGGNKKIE
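Heparin-induced fibrillization of the P301L-mutant K18 repeat-domain fragment of human tau was followed by ThT binding in quantitative high-throughput format.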
TRb-SRC2 inh: qHTS for Inhibitors of the Interaction of Thyroid Hormone Receptor and Steroid Receptor Coregulator 2; TRbeta-SRC2 peptide binding, fluorescence polarization; receptor liganded with 1 µM T3; Potency, µM (series often up to 106 µM), usual class: inhibitors; hit rate 0.065% among 280,000; AID 1469, 2008; note: nearly all actives have a fitted effect of over 50% in size
Target sequence (P10828 whole entry, looked up): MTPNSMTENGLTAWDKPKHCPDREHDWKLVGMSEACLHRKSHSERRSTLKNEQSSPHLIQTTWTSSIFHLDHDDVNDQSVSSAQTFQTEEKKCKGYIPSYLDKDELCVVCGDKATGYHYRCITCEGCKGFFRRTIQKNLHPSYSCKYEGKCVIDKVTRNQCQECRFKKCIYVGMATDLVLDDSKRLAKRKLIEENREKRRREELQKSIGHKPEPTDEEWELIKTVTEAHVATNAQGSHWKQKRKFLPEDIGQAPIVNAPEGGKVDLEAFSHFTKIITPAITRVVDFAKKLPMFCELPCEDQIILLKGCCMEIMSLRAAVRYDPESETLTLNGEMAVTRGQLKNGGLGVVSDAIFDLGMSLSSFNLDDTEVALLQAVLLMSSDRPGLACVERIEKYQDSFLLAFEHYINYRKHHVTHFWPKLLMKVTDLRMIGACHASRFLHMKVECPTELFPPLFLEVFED
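Fluorescence polarization of 20 nM Texas Red SRC2 peptide with 0.6 uM human TRb ligand-binding domain, in Tris buffer with 1uM T3 and 5% DMSO. Incubated 5 hr ambient; normalized to unbound and bound controls.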
Tau fluor cs: Counterscreen qHTS for Inhibitors of Tau Fibril Formation, Fluorescence Polarization; Potency, µM (doses to about 57.7 µM); hit rate 0.93% among 280,000; tau K18 P301L Alexa594 fluorescence, heparin fibrillization; AID 1463, 2008; note: nearly all actives have a fitted effect of over 55% in size
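Human tau K18 P301L (15 uM unlabeled, 0.24 uM Alexa 594-labeled) in 100 mM sodium acetate pH 7 with 20 uM heparin, 6 hr at 37 C. ThT 30 uM added, 1 hr ambient; Alexa 594 FP and total fluorescence read at 555/632 nm.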
TexasRed fluor: Total Fluorescence Counterscreen for Inhibitors of the Interaction of Thyroid Hormone Receptor and Steroid Receptor Coregulator 2; TRb/SRC2 Texas Red total fluorescence interference; Potency, µM (doses to about 106 µM); hit rate 0.29% among 280,000; AID 1479, 2009; active = well fitted curve in either direction with a large enough effect; inconclusive = small, poorly fitted or top-dose-only effect
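Human TRβ ligand-binding domain (0.6 uM) and Texas Red SRC2 peptide (20 nM) in Tris buffer with 1 uM T3 and 5% DMSO were incubated with pinned compound for 5 hr at ambient temperature. Total fluorescence was computed as S + 2P (555/632 nm).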
Tau FP inhib: qHTS for Inhibitors of Tau Fibril Formation, Fluorescence Polarization. Microtubule-associated protein tau (Homo sapiens), P10636. K18 P301L tau heparin fibrillization, Alexa594 FP, 6 h. Potency, µM (highest dose often 57.7 µM), usual class: inhibitors. hit rate 0.39% among 280,000. AID 1468, 2008; note: nearly all actives have a fitted effect of over 55% in size
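Heparin (20 uM) drove fibril formation of recombinant tau K18 P301L, 15 uM unlabeled with 0.24 uM Alexa 594 label, for 6 hr at 37 C in 100 mM sodium acetate pH 7. Fluorescence polarization (555/632 nm) read 1 hr after 30 uM ThT.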
Hits are given with their value; n = inactive; u = inconclusive; x = no result shown; [ ] = remark or other dose. Unless noted, calls come from the whole dose curve; as a rule, active = well fitted curve in the direction sought with a large enough effect; inconclusive = small, poorly fitted or top-dose-only effect, or another doubt; inactive = no such curve, though single readings can be large; an effect the other way counts as inactive or inconclusive.

SMILES | Tau ThT inhib | TRb-SRC2 inh | Tau fluor cs | TexasRed fluor | Tau FP inhib
O=C(O)C1Nc2c(C(=O)N3CCOCC3)cccc2C2C=CCC12 (configuration not stated) | 14.1µM | n | u | n | u
CCc1ccc(Nc2nc3ccccc3c3nnc(C)n23)cc1 | u | n | n | n | n
CCc1ccc(/C=C2/SC(N3CCOCC3)=NC2=O)cc1 | n | n | n | n | n
Cc1onc(-c2ccccc2)c1C(=O)NC(=S)Nc1sc2c(c1C#N)CCCC2 | 28µM | n | n | n | u
COc1ccc(-c2nc(-c3ccccc3)c(-c3ccc(O)cc3)[nH]2)cc1 | u | n | 14µM[quencher] | n | u
COc1ccc(-c2noc(CSc3nnc(-c4ccncc4)n3-c3ccc(C)cc3)n2)cc1 | u | n | n | n | n
O=C(CSc1nc2cc(Cl)ccc2s1)Nc1cccc(S(=O)(=O)N2CCOCC2)c1 | n | n | u | n | u
COc1ccc(/C=C/C(=O)c2ccc[nH]2)c(OC)c1OC | n | n | n | n | n
Cc1ccccc1C1=CCN(c2ncc(NC(=O)c3ccc(Cl)cc3)cc2C(=O)O)CC1 | 14µM | n | n | n | u
COC(=O)c1ccc(C(=O)OC)c(NC(=O)c2c(-c3ccccc3)c(-c3ccccc3)nn(C)c2=O)c1 | n | n | n | n | n
COCCNC(=O)Nc1ccc2nc(-c3cccs3)c(-c3cccs3)nc2c1 | u | n | 16µM[quencher] | n | 16µM
CN(C)[C@@H]1C(=O)C(C(=O)NCN2CCCC2)=C(O)[C@@]2(O)C(=O)C3=C(O)c4c(O)cccc4[C@@](C)(O)C3CC12 (some centres not stated) | 14µM | n | u | u | u
COc1cccc(Nc2nc3ccc(OC)cc3s2)c1 | 13µM | n | 13µM[quencher] | n | n
COCCN1CCc2[nH]c(=S)[nH]c(=O)c2C1 | n | n | n | n | n
COC(=O)C1=C(C(=O)OC)[C@@H]2N(Cc3ccccc3)c3ccccc3[C@@]23C[C@@H](C(=O)OC)N(S(=O)(=O)c2ccc([N+](=O)[O-])cc2)C3=N1 | n[11.5 µM] | n[11.2 µM] | n[11.6 µM] | n[11.2 µM] | u
COc1ccc(NC(=O)c2nnn(Cc3nc(-c4cc(OC)c(OC)c(OC)c4)oc3C)c2C)cc1Cl | n | n | n | 0.0089µM[quencher] | n
Cc1ccc(OCC(=O)c2cc(C)c(C)cc2C)c([N+](=O)[O-])n1 | 16µM | n | u | n | u
O=C(O)c1ccccc1CSc1ccccn1 | n | n | n | n | n
CCc1ccc2nc(N(CCN(CC)CC)C(=O)c3cccs3)sc2c1 | n | n | n | n | n
COc1ccc(Cl)cc1NC(=O)Cn1c(=O)c(-c2ccccc2NC(C)=O)nc2ccccc21 | n | n | n | n | n
O=C1C2C(c3ccccc3)CC=CC2C(c2cccc([N+](=O)[O-])c2)N1Cc1ccccc1 (configuration not stated) | x | n | x | n | x
CC[C@@H]1C(c2cccc(Cl)c2)=NN(c2ccccc2)[C@H]1C(=O)N1CCOC1=O | u | n | u | n | n
O=C(CCC1CCCC1)N1CCc2c([nH]c3ccccc23)C1c1ccc(Cl)cc1 (configuration not stated) | u | n | n | n | n
O=C(Cc1c(Cl)cccc1Cl)NC1=NCCS1 | n | n | n | n | n
Cc1cccc(OCCn2nnc3sc4c(c3c2=O)CCCC4)c1 | u | n | n | n | n
SMILES | Tau ThT inhib | TRb-SRC2 inh | Tau fluor cs | TexasRed fluor | Tau FP inhib
Cc1ccc(NCC(O)C(O)C(O)CO)c(N=Nc2ccccc2)c1C (configuration not stated) | 2.5µM | n | 13µM[quencher] | n | n
C[C@@H](c1ccccc1)N1C(=O)[C@H]2[C@H]3[C@H](O)[C@H](O)C/C(=N/OCc4ccccc4)[C@@H]3CC[C@@H]2C1=O | n[11.5 µM] | n[11.2 µM] | n[11.6 µM] | n[11.2 µM] | n[11.6 µM]
O=[N+]([O-])c1cc(C(F)(F)F)cc([N+](=O)[O-])c1NN=C1CCCCC1 | 13µM | n | u | n | u
Cc1ccc(-n2ncc(C(=O)NCc3ccco3)c2C2CCN(C(=O)OC(C)(C)C)CC2)c(C)c1 | n | n | n | n | n
Cc1ccc(-n2ncc3c(Nc4cccc(C(F)(F)F)c4)ncnc32)cc1C | n | u | u | n | 10µM
CCc1cc(C(=O)c2ccc(OC)cc2)c(NC(=O)CC(C)(C)CC(=O)O)s1 | n | n | n | n | n
Cc1cc2cc(CNC(=O)c3ccc(S(=O)(=O)N(C)C)cc3)ccc2n1C | n | n | n | n | n
Cc1cccc([N+](=O)[O-])c1C | x | n | x | n | x
COCCNc1oc(-c2ccc(COc3ccc(OC)cc3)o2)nc1C#N | n | n | u | u | n
COc1ccc(-n2cc(C(=O)OCc3ccc(F)c(F)c3)c3ccccc3c2=O)cc1 | n | n | n | 0.079µM[quencher] | n
Cc1ccc(S(=O)Cc2ccc(C(=O)NC3CCCCCC3)o2)cc1 (configuration not stated) | n | n | n | n | n
CCCCCCCCCCCCCCCCN(C)C | x | n | x | n | x
COc1cc(C2Nc3cccc4cccc(c34)N2)cc(OC)c1O | 16µM | n | 4.5µM[quencher] | n | u
COCCCNC(=O)c1ccc2c3c(onc13)-c1ccccc1C2=O | 6.3µM | n | 5.6µM[quencher] | n | u
O=C(O)CSc1c2c(nc3cc(C(=O)NCCN4CCOCC4)ccc13)CCC2 | n | n | n | 50.1µM[fluorescent] | n
Cc1nc2ccc(S(=O)(=O)CCC(=O)Nc3ccc(C)c(C)c3)cc2s1 | n | n | n | n | n
CN(C)S(=O)(=O)Oc1cccc(C(=O)Nc2ccc([N+](=O)[O-])cc2)c1 | n | n | n | n | n
O=C(COC(=O)C1CC(O)CN1S(=O)(=O)c1ccc(Cl)cc1)c1ccccc1Cl (configuration not stated) | n | n | n | n | n
COc1cccc(CNC(=O)C(C(=O)NCc2cccc(OC)c2)c2ncc(C(F)(F)F)cc2Cl)c1 | n | n | n | n | n
Cc1sc2nc3c4ccccc4c(NCc4ccco4)nn3c(=O)c2c1C | 25µM | n | u | n | 35µM
O=C(/C=C/c1cccc(F)c1)c1ccc(N2CCOCC2)cc1 | 13µM | n | u | n | n
O=C(CNS(=O)(=O)c1ccccc1)OCC(=O)c1ccc([N+](=O)[O-])cc1 | 25.1µM | n | n | n | u
CCN1CCN(c2ccc(NC(=O)CCc3c(C)nc4c(-c5ccc(F)cc5)c(C)nn4c3C)cc2)CC1 | u | n | 18µM[quencher] | n | n
